Results from PubChem BioAssay (NCI).
About 83,000 compounds went through this panel and 20% of them were active in at least one assay; those are over-represented in the sample as a whole.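 Step 1: grow cells in 96-well plates. Step 2: add test compound at a single concentration. Step 3: incubate 48 h. Step 4: record percent growth.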 Calls of active or inactive are those of the source. The calls were made as follows: active = growth percent below 10; inactive = the rest.

Assays:
Assay in all cases: NCI-60 one-dose screen, 48 h (100 = growth as untreated, 0 = no growth, -100 = all killed)
Details in all cases: 10 µM unless noted
RPMI-8226 leukemia = tested on: RPMI-8226 leukemia
OVCAR-8 ovarian = tested on: OVCAR-8 ovarian
OVCAR-5 ovarian = tested on: OVCAR-5 ovarian
OVCAR-4 ovarian = tested on: OVCAR-4 ovarian
SK-OV-3 ovarian = tested on: SK-OV-3 ovarian
IGROV1 ovarian = tested on: IGROV1 ovarian
OVCAR-3 ovarian = tested on: OVCAR-3 ovarian
NCI/ADR-RES ovarian = tested on: NCI/ADR-RES ovarian
HS 578T breast = tested on: HS 578T breast

Measured: growth

O=P(O)(O)C(O)(Cc1cccnc1)P(=O)(O)O
inactive: RPMI-8226 leukemia 98.2% | OVCAR-8 ovarian 94.6% | OVCAR-5 ovarian 118% | OVCAR-4 ovarian 86.9% | SK-OV-3 ovarian 111% | IGROV1 ovarian 95.8% | OVCAR-3 ovarian 100% | NCI/ADR-RES ovarian 102%

O=C(Nc1cccc(-n2ccc3c(NC(=O)c4ccccc4)nccc32)c1)c1ccc(Cl)c(Cl)c1
inactive: SK-OV-3 ovarian 18.7%
active: RPMI-8226 leukemia -51.3% | OVCAR-5 ovarian -36.4% | OVCAR-4 ovarian -88.7% | IGROV1 ovarian -52.1% | OVCAR-3 ovarian -81.3% | NCI/ADR-RES ovarian -28.1%

COc1ccc(C(=O)N2N=C(c3ccc(F)cc3)CC2c2cn(-c3ccccc3)nc2-c2ccccc2)cc1 (stereo not drawn)
inactive: RPMI-8226 leukemia 62% | OVCAR-8 ovarian 39.4% | OVCAR-5 ovarian 95.6% | OVCAR-4 ovarian 68.2% | IGROV1 ovarian 85% | OVCAR-3 ovarian 45.8% | HS 578T breast 83.7% | NCI/ADR-RES ovarian 34.9%

O=C1/C=C/[C@@H](O)[C@@H]2C[C@@H](O)C[C@H]2/C=C/CCC[C@H]([C@@H](O)CO)O1
inactive: OVCAR-8 ovarian 82% | OVCAR-5 ovarian 98.5% | IGROV1 ovarian 98.5% | OVCAR-3 ovarian 86.7% | HS 578T breast 53.5% | NCI/ADR-RES ovarian 90.1%

COc1cc(NC(=O)CSc2nc3ccc(Cl)cc3c(=O)n2Cc2ccccc2)cc(OC)c1OC
inactive: OVCAR-8 ovarian 68.7% | OVCAR-5 ovarian 85.4% | OVCAR-4 ovarian 81.1% | SK-OV-3 ovarian 72% | IGROV1 ovarian 84.9% | OVCAR-3 ovarian 77.7% | HS 578T breast 47.4% | NCI/ADR-RES ovarian 67.7%

COC(=O)c1ccc2c(c1)nc(-c1cc3ccccc3[nH]c1=O)n2-c1cc(C(C)(C)C)[nH]n1
inactive: RPMI-8226 leukemia 22% | OVCAR-8 ovarian 54% | OVCAR-4 ovarian 86.7% | IGROV1 ovarian 44.7% | OVCAR-3 ovarian 94.5% | HS 578T breast 39.3%
active: NCI/ADR-RES ovarian 2.6%

COc1cc2ccc(C(C)=O)cc2cc1OC
inactive: RPMI-8226 leukemia 105% | OVCAR-5 ovarian 92.3% | OVCAR-4 ovarian 120% | IGROV1 ovarian 106% | OVCAR-3 ovarian 100% | HS 578T breast 97.1% | NCI/ADR-RES ovarian 103%

CCCCCCCCCCCC1=NC(C)(C)CN1C(C)C
inactive: OVCAR-8 ovarian 58.7% | OVCAR-5 ovarian 74.6% | OVCAR-4 ovarian 50.7% | SK-OV-3 ovarian 75.9% | IGROV1 ovarian 32.5% | OVCAR-3 ovarian 48.3% | HS 578T breast 53.2% | NCI/ADR-RES ovarian 47.3%

CCOC(=O)c1ccc2c(c1)[n+](=O)c(C(=O)c1ccc3ccccc3c1)c(C(F)(F)F)n2[O-]
active: RPMI-8226 leukemia -66.8% | OVCAR-8 ovarian 3.25% | OVCAR-5 ovarian -98.5% | OVCAR-4 ovarian -65.8% | SK-OV-3 ovarian -100% | IGROV1 ovarian -82.9% | OVCAR-3 ovarian -99.6% | HS 578T breast -45.7% | NCI/ADR-RES ovarian -86.4%

Cc1cc(O)ccc1Sc1ccccc1[N+](=O)[O-]
inactive: RPMI-8226 leukemia 82.5% | OVCAR-8 ovarian 97.1% | OVCAR-5 ovarian 99.6% | OVCAR-4 ovarian 90% | SK-OV-3 ovarian 101% | IGROV1 ovarian 90.6% | OVCAR-3 ovarian 96.1% | HS 578T breast 80% | NCI/ADR-RES ovarian 83%

O=C(CCCN1CCC(O)(c2ccc(Br)cc2)CC1)c1ccc(F)cc1
inactive: RPMI-8226 leukemia 73.4% | OVCAR-8 ovarian 79.3% | OVCAR-5 ovarian 80% | OVCAR-4 ovarian 64.7% | SK-OV-3 ovarian 86% | IGROV1 ovarian 74% | OVCAR-3 ovarian 90% | NCI/ADR-RES ovarian 74%

Clc1cc2nc(-c3ccccc3)c(-c3ccccc3)nc2cc1Cl
inactive: OVCAR-8 ovarian 112% | OVCAR-4 ovarian 86.9% | SK-OV-3 ovarian 89.3% | IGROV1 ovarian 65.6% | OVCAR-3 ovarian 92.1% | HS 578T breast 93.7% | NCI/ADR-RES ovarian 98.5%

O=C(c1ccc(OCCN2CCCCC2)cc1)c1c(-c2ccc(O)cc2)sc2cc(O)ccc12
inactive: RPMI-8226 leukemia 82.9% | OVCAR-8 ovarian 86.8% | OVCAR-5 ovarian 124% | OVCAR-4 ovarian 72.8% | SK-OV-3 ovarian 100% | IGROV1 ovarian 76.1% | OVCAR-3 ovarian 91.8% | NCI/ADR-RES ovarian 91.5%

O=C1OCC2=C1C(c1ccccc1)c1cc3c(cc1N2CCO)OCO3 (stereo not drawn)
inactive: OVCAR-8 ovarian 63.3% | OVCAR-5 ovarian 46.8% | OVCAR-4 ovarian 52% | IGROV1 ovarian 39.5% | HS 578T breast 23.1%
active: SK-OV-3 ovarian 6.79% | OVCAR-3 ovarian 3.99% | NCI/ADR-RES ovarian -20.4%

NC(N)=N/N=C/c1cccc(Cl)c1Cl
inactive: OVCAR-8 ovarian 87.5% | OVCAR-5 ovarian 85% | SK-OV-3 ovarian 80% | IGROV1 ovarian 86.5% | OVCAR-3 ovarian 72.8% | HS 578T breast 71.3% | NCI/ADR-RES ovarian 75.7%

O=C1Nc2ccc(Cl)cc2/C1=C\c1c(-c2ccc(F)cc2)nc2ccccn12
inactive: RPMI-8226 leukemia 70.4% | OVCAR-8 ovarian 22% | OVCAR-5 ovarian 37% | IGROV1 ovarian 20.6%
active: OVCAR-4 ovarian -69.7% | SK-OV-3 ovarian -52.1% | OVCAR-3 ovarian -70.4% | HS 578T breast 1% | NCI/ADR-RES ovarian -37%

N/C(=C\C(=O)n1nc(-c2ccccc2)cc1N)c1ccccc1
inactive: RPMI-8226 leukemia 42.8% | OVCAR-8 ovarian 60.6% | OVCAR-5 ovarian 70.9% | OVCAR-4 ovarian 72% | SK-OV-3 ovarian 65.5% | IGROV1 ovarian 16.5% | OVCAR-3 ovarian 20.2% | NCI/ADR-RES ovarian 17%

O=C(O)c1ccccc1Oc1cc(-c2ccco2)nc(OCCN2CCOCC2)n1
inactive: RPMI-8226 leukemia 99.8% | OVCAR-8 ovarian 105% | OVCAR-5 ovarian 99.6% | OVCAR-4 ovarian 108% | SK-OV-3 ovarian 99.8% | IGROV1 ovarian 103% | OVCAR-3 ovarian 126% | NCI/ADR-RES ovarian 99.7%

CC1=CCC2C1CC=C(C)C(CC[C@H]1[C@@](C)(O)CCC3OC(C)(C)[C@H](OC(=O)c4ccccc4)CC[C@@]31C)C2(C)C (stereo partly drawn)
inactive: OVCAR-8 ovarian 87.4% | OVCAR-5 ovarian 100% | OVCAR-4 ovarian 71.5% | SK-OV-3 ovarian 93.8% | IGROV1 ovarian 102% | OVCAR-3 ovarian 72.8% | HS 578T breast 110% | NCI/ADR-RES ovarian 95%
